Test results as given in PubChem BioAssay (Tox21).
A number with no mark means an inactive call. Results filed as inconclusive are left out. A call without a number means that no potency is given here. Calls of active or inactive are those of the source. Unless noted, the call rests on the fitted dose curve; in most records, active means well fitted curve in the direction sought with a large enough effect in the repeat runs; inconclusive means weak or mixed curves; inactive means no such curve, though single readings can be large; an effect the other way counts as inactive or inconclusive.

Columns and labels:
[1] = qHTS assay to identify small molecule antagonists of the estrogen related receptor (ERR) signaling pathway from Tox21 library (AID 1224848); further: nearly all actives have a fitted effect of over 50% in size; further: potency means the concentration at half of the fitted maximal effect
Procedure, shortened: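 Cells: ERR line, 2,000/well; 6 h preincubation 37 C/5% CO2. Cpd in DMSO via pin tool; 18 h, 37 C. ONE-Glo, 30 min RT, luminescence.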

[2] = qHTS assay to identify small molecule agonists of the estrogen related receptor (ERR) signaling pathway from Tox21 library (AID 1224849; calls by dose curve; further: nearly all actives have a fitted effect of over 15% in size); settings: ERR reporter cell line, ONE-Glo luciferase, 18 h; at 92.4 µM (top of the series) unless noted
Procedure, shortened: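 ERR cells, 6 h pre-incubation 37 C/5% CO2; cpd in DMSO pinned; 18 h 37 C; ONE-Glo added, 30 min RT; luminescence read. Agonist mode, qHTS.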

[3] = qHTS RealTime-Glo MT Cell Viability Assay in HepG2 cells - 24 hour (AID 1224867); further: nearly all actives have a fitted effect of over 50% in size; further: potency means the concentration at half of the fitted maximal effect
Procedure, shortened: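 Cell number in HepG2 cultures estimated from NanoLuc luminescence generated by metabolic reduction of a prosubstrate by living cells. The homogeneous, nonlytic format allowed repeated reads at 0, 8, 16, 24, 32 and 40 h of compound exposure.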

[4] = qHTS RealTime-Glo MT Cell Viability Assay in HEK293 cells - 32 hour (AID 1224868); further: nearly all actives have a fitted effect of over 50% in size; further: potency means the concentration at half of the fitted maximal effect
Procedure, shortened: (§1)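 Homogeneous bioluminescent viability format in HEK293 cells (600 cells/well). Following 5 h at 37 C/5% CO2, 23 nL compound was pintooled; the signal was measured repeatedly during 40 h incubation.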

[5] = A CellTox Green Cytotoxicity Assay to monitor cytotoxicity in HEK293 cells - 0 hour (AID 1224869); further: nearly all actives have a fitted effect of over 50% in size
Procedure, shortened: (§2)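 Nonlytic real-time cytotoxicity: HEK293 + CellTox Green reagent plated, 5 h preincubation, pintool compound addition (23 nL in DMSO), 37 C for 40 h, fluorescence measured at successive time points.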

[6] = qHTS RealTime-Glo MT Cell Viability Assay in HepG2 cells - 40 hour (AID 1224870); further: nearly all actives have a fitted effect of over 50% in size; further: potency means the concentration at half of the fitted maximal effect
Procedure, shortened: (§3)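 HepG2 cells mixed with RealTime-Glo MT reagents (NanoLuc plus cell-permeant prosubstrate) were seeded at 600 cells/well, incubated 5 h at 37 C/5% CO2, then pinned with compounds in DMSO; nonlytic luminescence tracked viability during 40 h treatment.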

[7] = qHTS RealTime-Glo MT Cell Viability Assay in HEK293 cells - 16 hour (AID 1224872); further: nearly all actives have a fitted effect of over 50% in size; further: potency means the concentration at half of the fitted maximal effect
Procedure, shortened: as §1

[8] = qHTS RealTime-Glo MT Cell Viability Assay in HepG2 cells - 8 hour (AID 1224873); further: nearly all actives have a fitted effect of over 55% in size; further: potency means the concentration at half of the fitted maximal effect
Procedure, shortened: as §3

[9] = qHTS RealTime-Glo MT Cell Viability Assay in HEK293 cells - 40 hour (AID 1224874); settings: RealTime-Glo luminescence; max response: active compounds read low; further: nearly all actives have a fitted effect of over 50% in size; further: potency means the concentration at half of the fitted maximal effect
Procedure, shortened: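 Cells were seeded together with NanoLuc luciferase and a prosubstrate that viable cells reduce to a luciferase substrate. After a 5 h incubation at 37 C/5% CO2, compounds were added and luminescence was measured repeatedly during 40 h of treatment.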

[10] = A CellTox Green Cytotoxicity Assay to monitor cytotoxicity in HEK293 cells - 40 hour (AID 1224871); further: nearly all actives have a fitted effect of over 45% in size; further: potency means the concentration at half of the fitted maximal effect
Procedure, shortened: as §2

Compound | Potency [1] | activity change, positive = activation [2] | Potency [3] | Potency [4] | Potency [5] | Potency [6] | Potency [7] | Potency [8] | max response [9] [%] | Potency [10] | Potency [9]
C=CC(=O)O[C@H]1C[C@@H]2CC[C@@]1(C)C2(C)C | inactive | 1.18% | inactive | inactive | inactive | inactive | inactive | inactive | 3.56 |  | 
CCCC(C)C=O (stereo unspecified) | inactive | 4.95% | inactive | inactive | inactive | inactive | inactive | inactive | 0.0424 | inactive | 
COc1cc([C@@H]2c3cc4c(cc3[C@@H](O[C@@H]3O[C@@H]5CO[C@@H](C)O[C@H]5[C@H](O)[C@H]3O)[C@H]3COC(=O)[C@H]23)OCO4)cc(OC)c1O | 3.81 µM (active) | -61.8% | inactive | 0.861 µM (active) | inactive | inactive |  | inactive |  | inactive | 0.684 µM (active)
CC(=O)Nc1ccc(N=Nc2cc(C)ccc2O)cc1 | inactive | 169% (active) | inactive | inactive | inactive | inactive | inactive | inactive | -19.1 |  | 
CCCCCN=C(N)N/N=C/c1c[nH]c2ccc(OC)cc12 | 15 µM (active) | -70.2% [at 42.5 µM] | 6.01 µM (active) | 4.25 µM (active) | inactive | 5.35 µM (active) | 4.77 µM (active) | 10.7 µM (active) |  | 6.74 µM (active) | 4.25 µM (active)
O=C1C=CC(=O)N1c1cccc(N2C(=O)C=CC2=O)c1 | 68.6 µM (active) | -72.9% | 15.5 µM (active) | 9.77 µM (active) | inactive | 17.4 µM (active) | 12.3 µM (active) | 21.9 µM (active) |  |  | 9.77 µM (active)
Cc1ccc(S(=O)(=O)C(I)I)cc1 | 61.1 µM (active) | -77.2% | 11 µM (active) | 12.3 µM (active) | inactive | 12.3 µM (active) | 15.5 µM (active) | 12.3 µM (active) |  |  | 
c1ccc2occc2c1 | inactive | 3.98% | inactive | inactive | inactive | inactive | inactive | inactive | 2.38 | inactive | 
CCCCCCCCCCCCCCCCC(C(=O)O)C(O)(CC(=O)O)C(=O)O (stereo unspecified) | inactive | -3.01% [at 42.5 µM] | inactive | inactive | inactive |  | inactive | inactive | -0.507 | inactive | 
CN[C@H]1CC[C@@H](c2ccc(Cl)c(Cl)c2)c2ccc(S(N)(=O)=O)cc21 | 61.1 µM (active) | -79% | 24.5 µM (active) | 19.5 µM (active) | inactive | 21.9 µM (active) | 24.5 µM (active) | 49 µM (active) |  | 27.5 µM (active) | 
S=C1NC=NC2N=CNC12 (stereo unspecified) | 19.3 µM (active) | -55.5% | inactive | 21.9 µM (active) | inactive | inactive |  | inactive |  | inactive | 
COC(=O)c1ccc([N+](=O)[O-])cc1 | inactive | 1.35% | inactive | inactive | inactive | inactive | inactive | inactive |  | inactive | 
CCc1c(C)cc(N)c(CC)c1N | inactive | -1.89% | inactive | inactive | inactive |  | inactive | inactive |  | inactive | 
CC/C(=C(/c1ccc(O)cc1)c1ccc(OCCN(C)C)cc1)c1ccccc1 | 18 µM (active) | -77.3% [at 42.5 µM] | 18.2 µM (active) | 9.11 µM (active) | inactive | 12.9 µM (active) | 12.9 µM (active) | 28.8 µM (active) |  | 20.4 µM (active) | 8.12 µM (active)
Nc1cc([N+](=O)[O-])ccc1Cl | inactive | 1.59% | inactive | inactive | inactive | inactive | inactive | inactive | 0.705 | inactive | 
CCCCCCCCc1ccc(Nc2ccc(CCCCCCCC)cc2)cc1 | inactive | -4.1% [at 42.5 µM] | inactive | inactive | inactive | inactive | inactive | inactive | -0.6 | inactive | 
Clc1ccc2c(Cl)ccnc2c1 | inactive | 1.29% | inactive | inactive | inactive | inactive | inactive | inactive | -6.98 |  | 
